USP1 inh: blocks the human USP1/UAF1 deubiquitinase complex. O94782. recombinant USP1/UAF1, Ub-Rhodamine cleavage fluorescence. Potency, µM (series often up to 57.1 µM), inactives show at the highest dose activity change, negative = inhibition, hits mostly inhibitors. hit rate 0.23% among 390,000; active = well fitted inhibition curve with a large enough effect; inconclusive = small, poorly fitted or top-dose-only effect; inactive = no such curve, though single readings can be large or run the other way; note: potency is the fitted concentration of half-maximal effect; % is set by controls: 0 for no effect and ±100 for the full control effect; nearly all actives have a fitted effect of over 60% in size
Target sequence (O94782 whole entry, looked up): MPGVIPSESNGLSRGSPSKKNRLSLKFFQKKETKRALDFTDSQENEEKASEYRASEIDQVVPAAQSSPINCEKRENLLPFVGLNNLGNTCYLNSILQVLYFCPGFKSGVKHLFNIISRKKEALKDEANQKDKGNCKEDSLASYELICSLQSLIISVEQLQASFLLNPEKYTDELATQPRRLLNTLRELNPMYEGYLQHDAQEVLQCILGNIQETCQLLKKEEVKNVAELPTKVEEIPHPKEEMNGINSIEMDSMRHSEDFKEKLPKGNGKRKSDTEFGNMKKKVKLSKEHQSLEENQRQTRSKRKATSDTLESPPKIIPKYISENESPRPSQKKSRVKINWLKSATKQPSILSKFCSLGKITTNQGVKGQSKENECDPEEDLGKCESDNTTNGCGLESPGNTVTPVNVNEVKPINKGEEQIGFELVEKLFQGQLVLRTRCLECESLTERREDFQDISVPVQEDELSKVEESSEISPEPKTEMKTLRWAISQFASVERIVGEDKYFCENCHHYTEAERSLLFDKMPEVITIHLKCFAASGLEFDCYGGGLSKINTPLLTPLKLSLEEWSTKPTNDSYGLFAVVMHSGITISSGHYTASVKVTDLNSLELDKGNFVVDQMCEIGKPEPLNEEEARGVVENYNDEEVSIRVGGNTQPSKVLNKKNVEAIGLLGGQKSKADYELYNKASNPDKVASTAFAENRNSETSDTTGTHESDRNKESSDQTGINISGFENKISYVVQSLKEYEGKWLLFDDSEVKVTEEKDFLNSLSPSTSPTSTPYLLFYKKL
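High-throughput fluorogenic screen: 1nM USP1/UAF1 complex, Ub-Rho substrate 150nM final, 50mM HEPES pH 7.8 with 0.5mM EDTA, 0.1 mg/ml BSA, 1mM TCEP and 0.01% Tween-20.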
D1 agonist: agonists of human D1 dopamine receptor; P21728; HEK293 T-REx D1 cells, calcium flux, agonist mode; activation, % at 2 µM; hit rate 1% among 360,000; note: 0% is about no effect
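Inducible HEK293 T-REx D1 cells, force-coupled to calcium signalling, were plated at 4000 cells/well with tetracycline and held overnight at 30 C. After no-wash calcium dye loading, compound-evoked calcium rise over 180 s flagged agonists.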
TRHR agonist: agonists of human TRH receptor; P34981; TRHR cells, calcium flux fluo-8, FDSS agonist mode; activation, % at 2 µM; hit rate 0.18% among 360,000; AID 493084; note: 0% is about no effect
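In this calcium-flux screen, cells bearing human TRHR are dye-loaded with fluo-8, baselined for 10 cycles, then exposed to library compounds; positive kinetic calcium responses during the agonist phase mark hits, with TRH as control.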
TRHR PAM: TRH receptor (human) allosteric enhancement. P34981. TRHR cells, fluo-8 calcium fluorescence, EC20 TRH enhancement. enhancement, % at 2 µM. hit rate 0.66% among 360,000. AID 493056; in the data active = enhancement above about 30%; note: 0% is about no effect
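TRHR-expressing cells loaded with fluo-8 calcium dye were read kinetically (ex 480/em 530) during compound addition, then stimulated with an EC20 of TRH (10 nM final). Enhancement of the Gq-mediated intracellular calcium response was scored.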
D1 antagonist: human D1 dopamine receptor antagonism; hit rate 3.2% among 360,000; HEK293 TREx D1 cells, calcium flux, dopamine EC80; stronger effect = lower value; activity change, negative = inhibition, % at 10 µM; P21728; in the data active = activity change below about -30%; note: % is set by controls: 0 for no effect and ±100 for the full control effect
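HEK293 T-REx cells expressing inducible, force-coupled D1 receptor; no-wash Ca dye, 30–90 min RT. Cmpd → 180 s read at 1 Hz → EC80 DA → 180 s read.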
D1 PAM: enhances dopamine response at the human D1 receptor; hit rate 0.036% among 360,000; HEK293 TREx D1 cells, calcium flux, dopamine EC20 potentiation; AID 504651; potentiation, % at 10 µM; P21728; in the data active = potentiation above about 30%; note: 0% is about no effect
Numbers without * were called inactive; ? = inconclusive; · = no result given; ! = repeats disagree. Most compounds without a hit are left out; they make up all but 4.4% or so of the library. Cut-off read from the data, not from the text of the source, unless noted: active = activation above about 30%; inactive = the rest.

SMILES	USP1 inh	D1 agonist	TRHR agonist	TRHR PAM	D1 antagonist	D1 PAM
CC(C)OP(=O)(c1ccc(N(C)C)cc1)C(Nc1ccccc1)c1cccnc1 (configuration not stated)	-23.3%	0.9	0.5	-1.9	-31.1*	-8.0
Cc1ccc(N2CCN(S(=O)(=O)N3CCOCC3)CC2)cc1C	-19.2%	0.9	0.3	4.2	-31.3*	2.5
O=C(Nc1nnc(S(=O)(=O)N2CCCC2)s1)c1ccccc1Cl	-15.5%	1.1	-0.2	-1.9	6.6	-0.6
CCCCc1nn2c(=O)cc(COC(=O)c3ccccc3NC(=O)c3ccccc3OC)nc2s1	7.2%	-1.6	0.3	1.0	4.1	2.9
Cc1cc(C)c(NC(=O)C(=O)NCCc2csc(-c3ccc(F)cc3)n2)c(C)c1	-1.7%	2.0	0.0	0.8	-2.5	0.6
COc1cc(OC)c(OC)cc1CN1CCCC(C(=O)c2sccc2C)C1 (configuration not stated)	-8.1%	8.8	-0.8	2.5	-37.8*	-10.7
COC(=O)c1sc(NC(=O)c2c(C)noc2C)nc1C	-15.0%	3.7	0.1	-0.5	-32.5*	-8.5
CC(C)N(Cc1ccccc1)C(=O)CCS(=O)(=O)c1cc2c(cc1Cl)NC(=O)CO2	-25.7%	1.0	-0.1	-3.9	-5.7	0.2
CCOc1ccccc1CNCc1c(C(=O)O)c(C)n(Cc2ccc(Cl)cc2)c1C	8.3%	-1.3	0.4	-24.4	-67.5*	0.2
COc1cc(/C=C(\C#N)c2nc3ccccc3[nH]2)ccc1OCc1cccc(C(F)(F)F)c1	-7.3%	0.0	1.5	-0.9	17.1	-1.5
O=C(NCCc1csc(-c2ccccc2)n1)c1cccs1	2.2%	5.0	-0.5	-7.8	-59.6*	-16.6
O=C(CN1c2ccccc2S(=O)(=O)c2ccccc21)Nc1ccccc1Cl	-17.6%	1.3	0.1	-4.5	3.5	-0.8
CC(=O)Nc1cccc(NC(=O)COc2ccc3c(c2)CCC3)c1	-10.0%	18.4	-0.5	-12.2	-13.2	-5.3
O=C(CSc1nc2c([nH]c3ccccc32)c(=O)n1-c1cccc(Cl)c1)N1CCCC1	-17.5%	1.1	-0.3	0.2	-12.2	-5.6
COC(=O)c1sc(NC(=S)NC(=O)c2ccc(F)cc2)nc1C	·	2.2	0.0	2.5	-13.9	-2.0
CCOC(=O)Cn1c(=O)n(C2CCCCC2)c2nc(-c3ccccc3Cl)nc(C(N)=O)c21	-5.4%	2.7	0.1	23.8	4.4	0.2
CC(=O)N(Nc1ccccc1)c1ccccc1	-17.8%	-0.3	0.4	-0.1	-52.3*	-1.0
CC1=CC(C)(C)N2C(=O)C3(C(C#N)=C(N)OC4=C3C(=O)CC(C)(C)C4)c3cccc1c32 (configuration not stated)	·	0.7	-0.7	0.5	-8.8	-1.2
Cc1cccc(N2CCN(C(=O)Cn3nc(C)c4sc5ccccc5c4c3=O)CC2)c1C	1.3%	4.3	0.3	-4.1	-4.1	3.8
Cc1cc(/C=C(/C#N)c2nc3ccccc3[nH]2)c(C)n1-c1ccccc1C(=O)O	-23.9%	7.0	0.8	-0.5	2.8	-3.5
C=C(C)C1CC=C(C)/C(=N/NC(=O)c2ccc(NC(=O)c3cccc(C)c3)cc2)C1 (configuration not stated)	-17.6%	·	·	·	·	·
COc1ccc(-c2cn3nc(N4CCCC(C(=O)NCc5ccccc5OC)C4)sc3n2)cc1 (configuration not stated)	-8.6%	-2.1	0.0	8.1	10.4	6.5
N#CCCn1nc(-c2ccc([N+](=O)[O-])cc2)cc1Nc1ccccc1NC(=O)C(F)(F)F	4.1%	31.3*	0.7	6.1	-26.8	-7.6
CCc1sc(C(=O)NC2CCN(C)CC2)cc1Br	-11.2%	36.4*	-1.5	-4.3	-18.8	-10.4
COc1cc(N2CCCC2)c(OC)cc1/C=C(/C#N)c1ccc(Br)cc1	-14.4%	38.9*	8.1	0.5	-15.0	-3.6
SMILES	USP1 inh	D1 agonist	TRHR agonist	TRHR PAM	D1 antagonist	D1 PAM
Cc1ccccc1NS(=O)(=O)c1ccc2[nH]cc(C(=O)NCCc3ccccc3)c(=O)c2c1	-23.0%	6.4	0.7	-5.9	9.9	-0.9
Cc1cc(C)n2ncc(C(=O)NCCc3ccccc3)c2n1	-5.6%	-0.1	-0.2	-2.9	-32.9*	3.8
COc1ccc(/C=C/C(=O)Nc2cccc(C(C)=O)c2)cc1	-25.5%	4.4	0.0	5.4	-40.2*	-3.7
O=C(Nc1cc(-c2ccc(F)c(F)c2)no1)c1ccccc1F	-12.8%	-2.5	-2.6	2.1	-0.7	0.0
CC1(C)CC(=O)C(C=Nc2cc(C(=O)c3ccccc3)ccc2N)=C(O)C1	-13.7%	12.6	2.8	-5.5	-44.7*	-13.6
CCOC(=O)C1CCCN(C2=NC(=O)/C(=C/c3ccc(OC)cc3)S2)C1 (configuration not stated)	-6.6%	-0.4	-1.1	-6.9	0.4	1.8
CCCC1=NN2C(=N)/C(=C\c3cc(C)n(-c4cc(C)cc(C)c4)c3C)C(=O)N=C2S1	-18.2%	40.0*	-2.9	10.5	-60.3*	-1.3
Cc1cccc(-n2nnnc2SCc2csc(-c3ccccc3)n2)c1	-29.1%	42.1*	-0.6	2.7	-26.4	-1.8
COc1ccc(CNC(=O)CN2C(=O)c3cccnc3Oc3ccc(C)cc32)cc1	-14.1%	-0.9	-0.4	9.2	-10.0	0.4
O=C(Nc1ccncc1)c1cn(-c2ccccc2)nc1-c1cccs1	-15.3%	16.6	0.2	16.0	-49.3*	-24.4
CN(C)c1ccc(CN(CC2CCCO2)C(=O)COc2ccc(Cl)cc2)cc1 (configuration not stated)	-12.4%	2.5	-1.5	-4.5	-12.4	-1.7
CC(C)=CCC1=C(OCC(=O)O)C(=O)c2ccccc2C1=O	10µM*	1.5	-1.2	13.8	-17.5	3.0
Cc1ccc(C)c(C(C)NC(=S)NCc2ccc(F)cc2)c1 (configuration not stated)	-21.6%	93.3*	-0.2	12.3	7.3	0.1
CCC1CCCCN1S(=O)(=O)c1ccc(NC(=O)c2ccncc2)cc1 (configuration not stated)	-14.8%	18.4	0.1	-1.9	-33.9*	-4.8
CCOc1nc(NC(=O)NS(=O)(=O)c2ccccc2F)nc(-c2ccccc2)n1	?	0.7	-0.1	1.9	-30.7*	1.1
COc1ccc(C(=O)Nc2ccccc2-c2nc3ccccc3s2)c(OC)c1	?	3.5	0.8	-1.3	2.9	-2.1
O=C(CN1C2=NCCCN2c2ccccc21)c1cccc(Br)c1	-12.4%	38.0*	-0.5	11.0	0.7	-7.5
O=S(=O)(c1ccc(NC(=S)N2CCN(c3ccccc3F)CC2)cc1)N1CCOCC1	-11.9%	10.8	-1.4	2.4	-31.4*	-11.5
CCN(Cc1nc(-c2cccc(C)c2)no1)S(=O)(=O)c1ccc(C)cc1	-14.1%	10.7	1.3	-4.3	1.7	1.9
